The values that follow come from PubChem BioAssay AID493012 (Sanford-Burnham Center for Chemical Genomics, 2011).

SMILES strings stand for the structures. The whole screen tested about 330,000 compounds, of which about 930 (0.28%) were called active. This excerpt belongs to a sample that is enriched for actives. A number with no mark means an inactive call.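 Rule for the calls: active = inhibition of at least 40% at 20 µM, with no more than 30% in the related APOBEC3A deaminase screen; inactive = the rest.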

Sequence of DNA dC->dU-editing enzyme APOBEC-3G (Homo sapiens) (Q9HC16 whole entry, looked up): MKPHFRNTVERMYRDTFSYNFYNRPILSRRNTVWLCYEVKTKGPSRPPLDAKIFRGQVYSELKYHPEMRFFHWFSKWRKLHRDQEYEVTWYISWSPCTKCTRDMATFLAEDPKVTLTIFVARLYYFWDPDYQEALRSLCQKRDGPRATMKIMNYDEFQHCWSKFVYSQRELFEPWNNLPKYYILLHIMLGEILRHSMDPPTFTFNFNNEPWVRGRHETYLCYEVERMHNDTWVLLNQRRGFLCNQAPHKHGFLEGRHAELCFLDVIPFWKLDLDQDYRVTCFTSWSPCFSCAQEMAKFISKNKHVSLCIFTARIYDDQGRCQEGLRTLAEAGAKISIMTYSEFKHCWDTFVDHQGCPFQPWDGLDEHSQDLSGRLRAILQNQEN

The experiment addresses DNA dC->dU-editing enzyme APOBEC-3G (Homo sapiens) (UniProt Q9HC16). The experiment can be described thus: inhibition of human A3G ssDNA deamination – biochemical, fluorescence, single-stranded DNA substrate, uHTS, primary screen (AID 493012).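 Note: plate controls were DMSO wells with A3G for no effect and wells lacking A3G enzyme for full effect.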 To be noted: recombinant A3G, ssDNA deamination FAM/TAMRA fluorescence; at 20 µM; active compounds read high.
What is called inhibition is the drop in the measured response relative to a control, in per cent. For the compound `COC(=O)N(c1ccc(OC)cc1)P1(=S)OCCC(C)O1` (stereo not given), the inhibition is 69.7% (active).
Then `CCN1CCN(Cc2cc(OC)c3c(c2)OCO3)CC1`, with -5.01%; and `CCCC[N+]1(C)C2CC(OC(=O)C(CO)c3ccccc3)CC1C1OC12` (stereo not given), with -0.137%; and `Cc1cccc(-n2c(O)c(/C=N/N3CCOCC3)c(=O)[nH]c2=S)c1`, with -9.2%.
Then `Cn1c(O)c(C=NCCN2CCNCC2)c(=O)n(C)c1=O`, with -1.92%.
